Results on 1 sequence are retold here after paper PMC7862700, “An all-to-all approach to the identification of sequence-specific readers for epigenetic DNA modifications on cytosine”.

Assay in all cases: DAPPL (digital affinity profiling via proximity ligation, sequencing); 10 mM Tris-HCl pH 7.5, 50 mM NaCl, 1 mM DTT, 4% glycerol, room temperature, 30 min; GST-TFs on glutathione beads, 16-mer random dsDNA library, 0.1% formaldehyde crosslink after washing; high values mean tight binding
One experiment concerns the target T1, FEV (Homo sapiens, UniProt Q99581 1-238).
T1 sequence: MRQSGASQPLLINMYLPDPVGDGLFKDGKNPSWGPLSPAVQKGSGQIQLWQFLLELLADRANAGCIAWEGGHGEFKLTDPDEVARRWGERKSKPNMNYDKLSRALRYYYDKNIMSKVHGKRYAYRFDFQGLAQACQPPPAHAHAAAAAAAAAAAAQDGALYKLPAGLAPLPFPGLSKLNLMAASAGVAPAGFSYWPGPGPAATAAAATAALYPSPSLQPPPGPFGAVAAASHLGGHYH
The note with it: protein: recombinant; tags: N-terminal GST; dsDNA, one strand shown. In outline:
(§1)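 Sequencing on an Illumina NextSeq500 followed washing, crosslinking with 0.1% formaldehyde, proximity ligation (BsaI/T4 ligase, 1 h, 37 °C) and PCR amplification of pools that had been incubated for 30 min at room temperature with 200 nmole of a random double-stranded 16-mer DNA library in Tris/NaCl/DTT/glycerol buffer. Each pool held DNA-barcoded human transcription factors, expressed in yeast as GST fusions and captured on glutathione beads, plus a tag-only sample. Binding signal is a hexamer's read frequency for a factor divided by its frequency in the tag-only sample.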

Another experiment concerns the target ETV5 (Homo sapiens, UniProt P41161 1-510). The note with it: protein: recombinant; tags: N-terminal GST; dsDNA, one strand shown. An outline of the steps:
as §1

A further experiment has as its target HSF1 (Homo sapiens, UniProt Q00613 1-529). Particulars: protein: recombinant; tags: N-terminal GST; chain copies: 3; dsDNA, one strand shown. In outline:
as §1

Another experiment concerns the target T2, SPIC (Homo sapiens, UniProt Q8N5J4 1-248).
T2 sequence: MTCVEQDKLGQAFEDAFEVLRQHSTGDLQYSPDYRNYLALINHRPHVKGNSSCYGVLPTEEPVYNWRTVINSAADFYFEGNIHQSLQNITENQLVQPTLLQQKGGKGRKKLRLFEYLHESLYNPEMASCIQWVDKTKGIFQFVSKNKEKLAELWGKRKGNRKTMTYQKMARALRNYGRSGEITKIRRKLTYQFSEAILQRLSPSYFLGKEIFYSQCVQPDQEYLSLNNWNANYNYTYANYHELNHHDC
Particulars: protein: recombinant; tags: N-terminal GST; dsDNA, one strand shown. An outline of the steps:
as §1

A further experiment concerns the target ELF4 (Homo sapiens, UniProt Q99607 1-663). The note with it: protein: recombinant; tags: N-terminal GST; dsDNA, one strand shown. An outline of the steps:
as §1

The next experiment has as its target T3, ELK4 (Homo sapiens, UniProt P28324-2 1-405).
T3 sequence: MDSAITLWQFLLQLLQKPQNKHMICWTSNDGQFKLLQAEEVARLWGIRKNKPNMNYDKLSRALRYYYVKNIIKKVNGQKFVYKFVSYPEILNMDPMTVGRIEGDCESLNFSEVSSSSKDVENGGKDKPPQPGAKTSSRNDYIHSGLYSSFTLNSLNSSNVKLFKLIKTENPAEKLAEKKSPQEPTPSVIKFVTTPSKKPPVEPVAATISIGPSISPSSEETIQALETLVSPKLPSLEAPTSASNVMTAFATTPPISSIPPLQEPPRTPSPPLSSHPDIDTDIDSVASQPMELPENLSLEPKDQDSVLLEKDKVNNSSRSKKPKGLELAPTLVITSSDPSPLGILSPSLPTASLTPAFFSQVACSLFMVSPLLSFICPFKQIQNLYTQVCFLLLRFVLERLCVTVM
Particulars: protein: recombinant; tags: N-terminal GST; dsDNA, one strand shown. An outline of the steps:
as §1

For a further experiment, the target named is T4, ETV2 (Homo sapiens, UniProt O00321 1-342).
T4 sequence: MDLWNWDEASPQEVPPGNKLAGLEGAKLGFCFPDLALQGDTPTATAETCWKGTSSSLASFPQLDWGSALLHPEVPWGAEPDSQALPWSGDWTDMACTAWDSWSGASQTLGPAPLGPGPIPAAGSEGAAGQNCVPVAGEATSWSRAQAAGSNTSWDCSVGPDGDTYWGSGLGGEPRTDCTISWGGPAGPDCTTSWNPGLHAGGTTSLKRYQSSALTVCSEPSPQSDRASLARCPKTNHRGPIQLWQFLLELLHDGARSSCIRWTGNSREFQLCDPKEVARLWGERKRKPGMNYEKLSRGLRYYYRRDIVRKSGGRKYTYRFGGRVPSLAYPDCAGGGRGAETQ
The note with it: protein: recombinant; tags: N-terminal GST; dsDNA, one strand shown. In outline: as §1

For a further experiment, the target named is T5, ELF3 (Homo sapiens, UniProt P78545 1-371).
T5 sequence: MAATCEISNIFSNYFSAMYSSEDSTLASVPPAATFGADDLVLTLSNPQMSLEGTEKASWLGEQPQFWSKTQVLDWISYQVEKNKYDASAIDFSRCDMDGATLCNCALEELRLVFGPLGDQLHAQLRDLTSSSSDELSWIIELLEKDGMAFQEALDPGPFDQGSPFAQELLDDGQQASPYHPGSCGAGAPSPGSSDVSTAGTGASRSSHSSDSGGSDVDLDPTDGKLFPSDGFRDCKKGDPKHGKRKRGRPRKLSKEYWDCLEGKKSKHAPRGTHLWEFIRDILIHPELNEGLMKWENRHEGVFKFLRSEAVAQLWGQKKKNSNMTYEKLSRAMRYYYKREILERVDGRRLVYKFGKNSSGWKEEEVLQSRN
Particulars: protein: recombinant; tags: N-terminal GST; dsDNA, one strand shown. In outline:
as §1

In another experiment the target is CRX (Homo sapiens, UniProt O43186 1-299). The note with it: protein: recombinant; tags: N-terminal GST; dsDNA, one strand shown. In outline:
as §1

A further experiment deals with ETV1 (Homo sapiens, UniProt P50549 1-477). Particulars: protein: recombinant; tags: N-terminal GST; dsDNA, one strand shown. In outline: as §1
A further experiment deals with T6, ERF (Homo sapiens, UniProt P50548 1-548).
T6 sequence: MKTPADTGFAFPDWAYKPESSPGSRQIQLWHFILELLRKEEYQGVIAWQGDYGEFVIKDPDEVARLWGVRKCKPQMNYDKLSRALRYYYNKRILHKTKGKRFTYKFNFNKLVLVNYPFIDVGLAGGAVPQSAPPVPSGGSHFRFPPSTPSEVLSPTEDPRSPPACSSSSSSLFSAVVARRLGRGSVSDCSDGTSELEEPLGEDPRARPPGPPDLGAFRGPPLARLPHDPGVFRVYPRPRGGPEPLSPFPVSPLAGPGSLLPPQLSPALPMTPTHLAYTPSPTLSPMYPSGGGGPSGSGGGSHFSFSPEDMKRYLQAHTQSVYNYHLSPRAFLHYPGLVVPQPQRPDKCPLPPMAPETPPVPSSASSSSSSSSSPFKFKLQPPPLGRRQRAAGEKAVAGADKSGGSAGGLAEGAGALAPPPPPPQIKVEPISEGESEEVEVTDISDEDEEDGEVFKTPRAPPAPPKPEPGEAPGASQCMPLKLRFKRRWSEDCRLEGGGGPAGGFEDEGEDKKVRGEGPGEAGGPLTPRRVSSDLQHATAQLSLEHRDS
The note with it: protein: recombinant; tags: N-terminal GST; dsDNA, one strand shown. An outline of the steps:
as §1

The target of another experiment is T7, ETV3L (Homo sapiens, UniProt Q6ZN32 1-361).
T7 sequence: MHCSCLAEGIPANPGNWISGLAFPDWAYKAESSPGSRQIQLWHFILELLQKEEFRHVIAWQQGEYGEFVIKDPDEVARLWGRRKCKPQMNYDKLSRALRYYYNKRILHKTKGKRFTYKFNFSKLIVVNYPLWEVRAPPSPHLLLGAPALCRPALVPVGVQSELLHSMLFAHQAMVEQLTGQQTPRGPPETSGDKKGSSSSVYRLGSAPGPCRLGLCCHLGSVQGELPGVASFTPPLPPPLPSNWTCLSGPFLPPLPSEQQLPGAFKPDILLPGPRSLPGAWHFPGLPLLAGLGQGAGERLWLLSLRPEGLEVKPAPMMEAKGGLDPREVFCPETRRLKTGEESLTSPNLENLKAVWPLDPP
The note with it: protein: recombinant; tags: N-terminal GST; dsDNA, one strand shown. An outline of the steps: as §1

For a further experiment, the target named is T8, ETS2 (Homo sapiens, UniProt P15036 1-469).
T8 sequence: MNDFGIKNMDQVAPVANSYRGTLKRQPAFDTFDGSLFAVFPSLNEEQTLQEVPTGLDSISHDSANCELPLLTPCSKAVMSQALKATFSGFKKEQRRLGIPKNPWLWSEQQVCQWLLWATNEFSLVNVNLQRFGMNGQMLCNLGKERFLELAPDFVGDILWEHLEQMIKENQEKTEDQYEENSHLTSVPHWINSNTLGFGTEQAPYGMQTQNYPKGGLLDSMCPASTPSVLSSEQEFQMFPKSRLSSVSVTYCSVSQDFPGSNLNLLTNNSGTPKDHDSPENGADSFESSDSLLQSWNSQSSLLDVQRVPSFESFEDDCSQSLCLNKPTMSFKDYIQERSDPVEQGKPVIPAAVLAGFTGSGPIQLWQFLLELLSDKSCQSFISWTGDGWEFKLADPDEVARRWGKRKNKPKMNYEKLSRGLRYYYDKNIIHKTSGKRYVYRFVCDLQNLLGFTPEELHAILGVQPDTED
Particulars: protein: recombinant; tags: N-terminal GST; dsDNA, one strand shown. An outline of the steps:
as §1

A further experiment deals with T9, SPDEF (Homo sapiens, UniProt O95238 1-335).
T9 sequence: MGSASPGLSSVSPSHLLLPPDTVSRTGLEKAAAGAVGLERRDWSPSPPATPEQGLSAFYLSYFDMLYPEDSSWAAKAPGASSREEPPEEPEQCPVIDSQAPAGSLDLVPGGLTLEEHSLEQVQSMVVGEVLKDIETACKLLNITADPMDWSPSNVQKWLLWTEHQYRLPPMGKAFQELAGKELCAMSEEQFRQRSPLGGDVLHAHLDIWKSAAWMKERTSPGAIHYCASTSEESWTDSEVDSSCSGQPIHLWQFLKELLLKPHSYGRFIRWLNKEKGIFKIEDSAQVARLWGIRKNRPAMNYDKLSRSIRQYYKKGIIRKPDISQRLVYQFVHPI
Particulars: protein: recombinant; tags: N-terminal GST; dsDNA, one strand shown. In outline: as §1

The next experiment addresses T10, ETV7 (Homo sapiens, UniProt Q9Y603 1-341).
T10 sequence: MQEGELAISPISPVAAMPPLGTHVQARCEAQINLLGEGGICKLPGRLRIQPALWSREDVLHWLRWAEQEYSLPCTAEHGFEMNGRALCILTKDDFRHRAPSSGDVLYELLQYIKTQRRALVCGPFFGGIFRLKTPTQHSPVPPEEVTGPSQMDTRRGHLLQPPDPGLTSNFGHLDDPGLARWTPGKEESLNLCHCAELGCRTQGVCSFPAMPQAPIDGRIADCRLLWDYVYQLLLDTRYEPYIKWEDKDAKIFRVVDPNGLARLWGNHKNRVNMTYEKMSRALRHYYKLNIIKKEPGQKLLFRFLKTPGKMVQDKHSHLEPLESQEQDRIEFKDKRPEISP
The note with it: protein: recombinant; tags: N-terminal GST; dsDNA, one strand shown. In outline: as §1

Another experiment concerns the target T11, ELF5 (Homo sapiens, UniProt Q9UKW6-2 1-255).
T11 sequence: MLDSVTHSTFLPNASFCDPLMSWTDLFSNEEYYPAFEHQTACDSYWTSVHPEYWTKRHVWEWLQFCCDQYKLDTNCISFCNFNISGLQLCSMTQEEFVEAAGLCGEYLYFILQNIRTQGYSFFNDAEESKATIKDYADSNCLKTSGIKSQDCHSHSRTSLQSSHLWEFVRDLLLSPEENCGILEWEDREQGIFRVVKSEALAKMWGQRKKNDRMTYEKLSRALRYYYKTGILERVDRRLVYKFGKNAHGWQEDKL
Particulars: protein: recombinant; tags: N-terminal GST; dsDNA, one strand shown. In outline: as §1

A further experiment concerns the target T12, ETV3 (Homo sapiens, UniProt P41162-2 1-143).
T12 sequence: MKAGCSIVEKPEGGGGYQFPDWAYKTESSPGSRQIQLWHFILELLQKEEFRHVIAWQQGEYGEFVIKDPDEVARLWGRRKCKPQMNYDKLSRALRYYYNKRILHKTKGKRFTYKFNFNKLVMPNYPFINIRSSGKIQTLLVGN
Particulars: protein: recombinant; tags: N-terminal GST; dsDNA, one strand shown. In outline: as §1

Another experiment addresses ETV6 (Homo sapiens, UniProt P41212 1-452). Particulars: protein: recombinant; tags: N-terminal GST; dsDNA, one strand shown. An outline of the steps:
as §1

ETV5, sequence (P41161 whole entry): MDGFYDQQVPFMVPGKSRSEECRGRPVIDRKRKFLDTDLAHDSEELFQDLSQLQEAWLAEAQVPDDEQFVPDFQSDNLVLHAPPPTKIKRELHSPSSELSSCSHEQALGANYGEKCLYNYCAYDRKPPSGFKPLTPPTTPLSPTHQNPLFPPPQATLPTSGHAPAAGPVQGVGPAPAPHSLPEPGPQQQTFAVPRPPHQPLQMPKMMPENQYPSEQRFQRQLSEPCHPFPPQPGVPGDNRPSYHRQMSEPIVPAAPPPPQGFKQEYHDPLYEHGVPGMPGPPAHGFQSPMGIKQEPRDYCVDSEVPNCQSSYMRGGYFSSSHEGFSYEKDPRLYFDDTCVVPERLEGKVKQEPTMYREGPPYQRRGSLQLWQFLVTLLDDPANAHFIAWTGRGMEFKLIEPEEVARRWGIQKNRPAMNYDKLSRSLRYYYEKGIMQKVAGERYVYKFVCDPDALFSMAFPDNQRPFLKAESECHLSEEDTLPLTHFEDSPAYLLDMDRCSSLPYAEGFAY
ELF4, sequence (Q99607 whole entry): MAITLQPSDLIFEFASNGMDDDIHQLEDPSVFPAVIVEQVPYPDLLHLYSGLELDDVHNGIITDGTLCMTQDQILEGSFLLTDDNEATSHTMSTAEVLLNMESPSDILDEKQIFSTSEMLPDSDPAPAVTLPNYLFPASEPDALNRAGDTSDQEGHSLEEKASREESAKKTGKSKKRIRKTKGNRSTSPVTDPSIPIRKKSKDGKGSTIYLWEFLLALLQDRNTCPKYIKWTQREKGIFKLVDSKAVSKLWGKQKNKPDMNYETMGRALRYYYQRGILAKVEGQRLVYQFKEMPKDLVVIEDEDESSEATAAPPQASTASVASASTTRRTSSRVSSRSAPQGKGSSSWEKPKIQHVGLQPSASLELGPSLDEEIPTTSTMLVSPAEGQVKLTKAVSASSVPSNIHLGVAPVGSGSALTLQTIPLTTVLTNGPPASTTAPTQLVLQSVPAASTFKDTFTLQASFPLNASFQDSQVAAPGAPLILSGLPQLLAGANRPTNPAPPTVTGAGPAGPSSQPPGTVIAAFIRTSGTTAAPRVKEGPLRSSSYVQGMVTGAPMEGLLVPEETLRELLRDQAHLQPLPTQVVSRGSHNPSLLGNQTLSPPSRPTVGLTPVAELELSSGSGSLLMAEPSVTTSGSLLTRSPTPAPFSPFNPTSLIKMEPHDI
CRX, sequence (O43186 whole entry): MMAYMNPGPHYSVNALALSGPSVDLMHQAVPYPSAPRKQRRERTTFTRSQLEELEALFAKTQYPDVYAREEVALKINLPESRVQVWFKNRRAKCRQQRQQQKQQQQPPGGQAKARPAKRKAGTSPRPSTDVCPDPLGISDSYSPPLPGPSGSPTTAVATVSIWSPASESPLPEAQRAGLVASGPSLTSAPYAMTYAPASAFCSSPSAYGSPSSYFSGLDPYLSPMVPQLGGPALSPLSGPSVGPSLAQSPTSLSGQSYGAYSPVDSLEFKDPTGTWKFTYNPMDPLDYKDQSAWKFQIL
ETV1, sequence (P50549 whole entry): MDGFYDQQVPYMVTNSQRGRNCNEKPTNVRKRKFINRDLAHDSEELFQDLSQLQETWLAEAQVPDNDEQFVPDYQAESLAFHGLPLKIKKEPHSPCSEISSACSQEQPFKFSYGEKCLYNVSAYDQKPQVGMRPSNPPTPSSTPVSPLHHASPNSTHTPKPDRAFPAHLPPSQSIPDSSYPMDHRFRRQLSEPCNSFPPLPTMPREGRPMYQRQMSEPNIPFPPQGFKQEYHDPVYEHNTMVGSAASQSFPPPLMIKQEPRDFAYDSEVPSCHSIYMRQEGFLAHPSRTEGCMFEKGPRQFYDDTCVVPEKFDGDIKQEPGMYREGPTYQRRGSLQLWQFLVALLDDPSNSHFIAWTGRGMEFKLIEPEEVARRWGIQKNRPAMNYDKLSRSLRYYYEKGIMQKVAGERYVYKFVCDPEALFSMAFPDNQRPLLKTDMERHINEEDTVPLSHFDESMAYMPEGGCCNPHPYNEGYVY
ETV6, sequence (P41212 whole entry): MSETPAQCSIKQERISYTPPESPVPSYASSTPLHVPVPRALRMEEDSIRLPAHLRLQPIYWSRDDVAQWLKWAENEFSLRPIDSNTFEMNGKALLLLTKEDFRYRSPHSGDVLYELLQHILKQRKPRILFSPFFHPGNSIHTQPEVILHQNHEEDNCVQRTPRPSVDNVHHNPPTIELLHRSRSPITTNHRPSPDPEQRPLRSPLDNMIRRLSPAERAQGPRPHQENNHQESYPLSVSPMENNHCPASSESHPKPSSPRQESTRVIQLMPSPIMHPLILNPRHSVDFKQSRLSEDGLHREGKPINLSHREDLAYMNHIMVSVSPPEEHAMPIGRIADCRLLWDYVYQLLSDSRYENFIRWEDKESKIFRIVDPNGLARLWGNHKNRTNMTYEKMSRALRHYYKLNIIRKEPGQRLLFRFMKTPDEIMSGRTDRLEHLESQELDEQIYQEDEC
HSF1, sequence (Q00613 whole entry): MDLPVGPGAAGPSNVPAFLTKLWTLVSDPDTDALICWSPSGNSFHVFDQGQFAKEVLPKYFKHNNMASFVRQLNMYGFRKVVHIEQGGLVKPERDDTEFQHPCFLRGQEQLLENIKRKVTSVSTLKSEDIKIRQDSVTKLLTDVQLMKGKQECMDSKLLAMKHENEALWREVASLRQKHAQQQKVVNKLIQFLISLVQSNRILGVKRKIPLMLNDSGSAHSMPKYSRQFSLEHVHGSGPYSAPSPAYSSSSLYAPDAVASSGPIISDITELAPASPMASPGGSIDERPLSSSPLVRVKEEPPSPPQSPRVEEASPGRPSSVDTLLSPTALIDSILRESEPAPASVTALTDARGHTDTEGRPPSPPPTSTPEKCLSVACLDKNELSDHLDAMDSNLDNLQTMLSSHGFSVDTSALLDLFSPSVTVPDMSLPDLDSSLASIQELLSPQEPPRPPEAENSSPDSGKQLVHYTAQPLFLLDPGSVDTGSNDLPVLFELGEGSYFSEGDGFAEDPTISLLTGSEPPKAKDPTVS

Take GTCTCA: the binding signal with FEV is 1.25 fold enrichment (6-mer frequency, TF over GST control); in the experiment with ETV5 it was 1.4 fold enrichment (6-mer frequency, TF over GST control); with HSF1, 1.01 fold enrichment (6-mer frequency, TF over GST control); with SPIC, 1.4 fold enrichment (6-mer frequency, TF over GST control); with ELF4 it was 1.33 fold enrichment (6-mer frequency, TF over GST control); in the experiment with ELK4, 1.34 fold enrichment (6-mer frequency, TF over GST control). The binding signal with ETV2 is 1.32 fold enrichment (6-mer frequency, TF over GST control); in the experiment with ELF3 it was 1.48 fold enrichment (6-mer frequency, TF over GST control); in the experiment with CRX, 1.12 fold enrichment (6-mer frequency, TF over GST control); with ETV1, 1.24 fold enrichment (6-mer frequency, TF over GST control); in the experiment with ERF it was 1.37 fold enrichment (6-mer frequency, TF over GST control); with ETV3L, 1.3 fold enrichment (6-mer frequency, TF over GST control). For the same sequence, the binding signal is 1.34 fold enrichment (6-mer frequency, TF over GST control) with ETS2; 1.29 fold enrichment (6-mer frequency, TF over GST control) with SPDEF; 1.13 fold enrichment (6-mer frequency, TF over GST control) in the experiment with ETV7; 1.3 fold enrichment (6-mer frequency, TF over GST control) in the experiment with ELF5; 1.32 fold enrichment (6-mer frequency, TF over GST control) with ETV3; 1.16 fold enrichment (6-mer frequency, TF over GST control) in the experiment with ETV6.
